Measured values taken from PubChem BioAssay AID1159580 (chemical genetic matrix, 2015).
“And” between values parts separate entries of the source, which are not always exact repeats. Identical values can stand only once. Screen size: about 5,500 compounds; about 2,000 (36%) were called active. Roughly 18% stayed inconclusive and do not appear here. No stated cut-off is given here; in the data, active means normalized growth mostly below about 0.91 (no sharp cut-off); inconclusive means no clear call, values can overlap the other calls; inactive means mostly above about 0.92. Some of the results follow.

Assay: chemical genetic growth profiling, strain panel (AID 1159580);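 further: tested at 20 µM; growth read once vehicle control cultures reached saturation at 30 °C; 1 = growth at the plate median or of vehicle wells; lower values mean less growth of the strain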
Conditions: S. cerevisiae deletion strains, growth OD

Measured: normalized growth

COc1c(O)cc(O)cc1O
inactive: locus YAL021C, strain ccr4, active compounds read low 1.01 | locus YAL026C, strain drs2, active compounds read low 1.02 | locus YAL030W, strain snc1, active compounds read low 0.999 | locus YBL061C, strain skt5, active compounds read low 0.996 | locus YBR009C, strain hhf1, active compounds read low 1.02 | locus YBR021W, strain FUR4, active compounds read low 0.985 | locus YBR023C, strain chs3, active compounds read low 1.01 | locus YBR171W, strain sec66, active compounds read low 0.994 | locus YBR229C, strain ROT2, active compounds read low 1 | locus YBR231C, strain swc5, active compounds read low 1.01 | locus YBR279W, strain paf1, active compounds read low 1 | locus YCL011C, strain gbp2, active compounds read low 1.01 | locus YCL016C, strain dcc1, active compounds read low 1.01 | locus YCL029C, strain bik1, active compounds read low 1.02 | locus YCL061C, strain MRC1, active compounds read low 1 | locus YCL069W, strain vba3, active compounds read low 1 | locus YCR088W, strain abp1, active compounds read low 0.992 | locus YDL005C, strain med2, active compounds read low 0.983 | locus YDL035C, strain GPR1, active compounds read low 1.07 | locus YDL040C, strain nat1, active compounds read low 0.981 | locus YDL074C, strain BRE1, active compounds read low 1.06 | locus YDL101C, strain DUN1, active compounds read low 0.992 | locus YDL185W, strain tfp1, active compounds read low 0.978 | locus YDL192W, strain arf1, active compounds read low 1 | locus YDR001C, strain nth1, active compounds read low 1 | locus YDR069C, strain doa4, active compounds read low 1 | locus YDR101C, strain arx1, active compounds read low 1.04 | locus YDR137W, strain rgp1, active compounds read low 1.04 | locus YDR159W, strain sac3, active compounds read low 0.976 | locus YDR162C, strain NBP2, active compounds read low 1.06 | locus YDR195W, strain ref2 0.951 | locus YDR297W, strain sur2, active compounds read low 0.998 | locus YDR318W, strain mcm21, active compounds read low 1 | locus YDR334W, strain swr1, active compounds read low 0.994 | locus YDR335W, strain msn5, active compounds read low 1 | locus YDR388W, active compounds read low 0.997 | locus YDR392W, strain spt3, active compounds read low 1.01 | locus YDR502C, strain sam2, active compounds read low 0.998 | locus YEL003W, strain gim4, active compounds read low 1.02 | locus YEL037C, strain rad23, active compounds read low 1 | locus YEL061C, strain CIN8 (second series), active compounds read low 1.01 | locus YEL061C, strain CIN8, active compounds read low 1.01 | locus YER015W, strain faa2, active compounds read low 1 | locus YER016W, strain bim1, active compounds read low 0.996 | locus YER110C, active compounds read low 0.991 | locus YER111C, strain swi4, active compounds read low 0.989 | locus YER155C, strain BEM2 (second series), active compounds read low 1.02 | locus YER155C, strain BEM2, active compounds read low 0.989 | locus YER167W, strain BCK2, active compounds read low 1 | locus YFR010W, strain ubp6, active compounds read low 0.999 | locus YGL078C, strain dbp3, active compounds read low 0.969 | locus YGL086W, strain mad1, active compounds read low 1.01 | locus YGL167C, strain pmr1, active compounds read low 0.998 | locus YGL173C, strain kem1, active compounds read low 0.999 | locus YGL227W, strain vid30, active compounds read low 0.988 | locus YGL240W, strain doc1, active compounds read low 0.992 | locus YGL248W, strain PDE1, active compounds read low 0.996 | locus YGL253W, strain hxk2, active compounds read low 1.01 | locus YGR078C, strain PAC10, active compounds read low 1.02 | locus YGR135W, strain pre9, active compounds read low 0.972 | locus YGR252W, strain gcn5, active compounds read low 0.997 | locus YHR013C, strain ard1, active compounds read low 1.01 | locus YHR027C, strain rpn1, active compounds read low 0.988 | locus YHR030C, strain SLT2, active compounds read low 1.01 and 1.05 | locus YHR079C, strain IRE1 (second series), active compounds read low 0.997 | locus YHR079C, strain IRE1, active compounds read low 1.02 | locus YHR094C, strain hxt1, active compounds read low 1 | locus YHR129C, strain ARP1, active compounds read low 0.998 | locus YHR142W, strain chs7, active compounds read low 1.03 | locus YHR200W, strain rpn10, active compounds read low 0.984 | locus YIL066C, strain RNR3, active compounds read low 1 | locus YIL073C, strain SPO22, active compounds read low 1.05 | locus YIL125W, strain kgd1, active compounds read low 1 | locus YIR030C, strain dcg1, active compounds read low 1.01 | locus YJL092W, strain hpr5, active compounds read low 0.995 | locus YJL095W, strain BCK1 (second series), active compounds read low 1 | locus YJL095W, strain BCK1, active compounds read low 0.998 and 1.05 | locus YJL115W, strain asf1, active compounds read low 0.992 | locus YJL129C, strain trk1, active compounds read low 0.989 | locus YJL134W, strain LCB3, active compounds read low 0.997 | locus YJL154C, strain vps35, active compounds read low 0.995 | locus YJL164C, strain tpk1, active compounds read low 1.01 | locus YJL166W, strain qcr8, active compounds read low 1.05 | locus YJL168C, strain set2, active compounds read low 1 | locus YJL187C, strain SWE1 (second series), active compounds read low 0.997 | locus YJL187C, strain SWE1, active compounds read low 1 | locus YJR043C, strain POL32, active compounds read low 1.07
